# Reference: PubChem BioAssay (NCI)
# This is part of a sample that, as a whole, favours compounds with a hit. Of some 83,000 tested, about 20% had one in any assay.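 For each line, cells grew in 96-well plates with the test compound present at a single concentration for 48 hours.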 Unmarked numbers belong to inactive results. The source made the active and inactive calls. The calls were made as follows: active = growth percent below 10; inactive = the rest.
# Test system: HL-60(TB) leukemia
# Experiment: NCI-60 one-dose screen, 48 h (100 = growth as untreated, 0 = no growth, -100 = all killed)
# Conditions: 10 µM unless noted
row,Structure (SMILES),growth
1,C/C(=N\NC(=O)c1ccc(C(C)(C)C)cc1)c1ccc(O)cc1O,9.36% (active)
2,CCOC(=O)C(CCC1=NC(C)(C)CC(C)O1)C(=O)OCC (stereo not given),56.4%
3,COc1cccc(/C=C2\C=C(c3ccccc3)N(Cc3ccccc3)C2=O)c1,90.7%
4,COc1ccc(-n2nnnc2-c2cn[nH]c2C(F)(F)F)cc1,98.3%
5,COc1cc(/C=N/N(C)C)ccc1O,86.5%
6,COc1ccc(CCN2CCCN3C2=Nc2ccccc2S3(=O)=O)cc1,3.21% (active)
7,CCC(C)(O)CCC(C)(O)CC (stereo not given),101%
8,CCCCCC(C)c1ccc(O)c(C)c1 (stereo not given),91.4%
9,S=C(N/N=C/c1cc(Cl)cc(Cl)c1)NC12CC3CC(CC(C3)C1)C2,104%
10,COc1cccc(C2C(C#N)=C(N)Oc3c2ccc2ccccc32)c1 (stereo not given),-30.3% (active)
11,O=C(NCCCNc1cc(-c2cn(-c3ccccc3)nc2-c2cccc(O)c2)ccn1)c1ccc(F)cc1,-2.74% (active)
12,CCOC(=O)c1c2ncccc2n2c(=O)n(-c3ccc(Cl)cc3)nnc12,80.5%
13,Nc1ccccc1C#C/C=C\C#Cc1cccc(O)c1,12.6%
14,COC(=O)c1cc(Br)ccc1O,97.8%
15,COC(=O)c1cc(Nc2ccc(O)c3c2C(=O)c2c([N+](=O)[O-])ccc(O)c2C3=O)cc(C(=O)OC)c1,62.3%
16,NC(N)=N/N=C/c1ccc([N+](=O)[O-])o1,76.1%
17,O=C(/C=C/c1ccccc1)c1ccc2ccccc2c1,56.1%
18,C=C(C[C@@](O)(C(=O)Oc1ccccc1)C(=O)C1CCCCC1)c1ccccc1,112%
19,COc1ccc(Br)c(C=O)c1,-16.3% (active)
20,CC(=O)N[C@@H](CNC(=O)c1cc(NC(=O)c2cc(NC(=O)c3cc(NC(=O)c4nccn4C)cn3C)cn2C)cn1C)CC(=O)Nc1cn(C)c(C(=O)Nc2cc(C(=O)Nc3cc(C(=O)Nc4cc(C(=O)NCCCN(C)CCCNC(=O)c5cccc(C(=O)O)c5)n(C)c4)n(C)c3)n(C)c2)n1,109%

row,Structure (SMILES),growth
1,Nc1n[nH]c2ccc([C@@H]3Nc4c(F)cc5[nH]ncc5c4[C@H]4C5CCC(C5)[C@@H]34)cc12 (stereo not given in full),1.76% (active)
2,ClCC1(Cn2cnc3c(Cl)nc(Cl)nc32)COC1,91.6%
3,S=C(Cc1ccccc1)N1CCN(c2ccccc2Cl)CC1,92.1%
4,NC(=O)c1cccc(-c2cc(C(N)=O)ccc2Cl)c1,-22.7% (active)
5,Brc1ccc2c(c1)c(-c1nc(-c3c[nH]c4ncccc34)cs1)cn2CCCN1CCCCC1,13.3%
6,CCCCCCCCn1ccc2cc(NC(=O)Cn3cc(CN4CCOCC4)nn3)ccc21,97.4%
7,CC/C=C\C[C@H](O)C/C=C1/C(=O)C=C[C@@H]1C/C=C\CCCCO,36.4%
8,CN(C)CCOC(=O)Nc1ccc(Cc2ccc(NC(=O)OCCN(C)C)cc2)cc1,52.8% [100 µM]
9,O=C(CSc1nnc(-c2ccc(Cl)cc2)o1)c1ccccc1,90.9%
10,CCN(CC)CCNC(=O)c1c(C)[nH]c(/C=C2\C(=O)Nc3ccc(F)cc32)c1C,-23% (active)
11,O=C(CN1C(=O)c2ccccc2S1(=O)=O)Nc1nc(-c2cc3ccccc3oc2=O)cs1,101%
12,CCCCNC(=O)c1cc(NCc2cc(O)ccc2O)ccc1O,3.56% (active)
13,CCCOc1ccc(-c2nc(-c3ccc(N)cc3)cs2)cc1,56.7%
14,Nc1ncnc2c1CN(Cc1ccccc1)CC2,105%
15,CC(=O)[C@@H]1CC[C@]2(CO)CC[C@]3(C)[C@H](CC[C@@H]4[C@@]5(C)CCCNC(C)(C)[C@@H]5CC[C@]43C)[C@@H]12,136%
16,CCOC(=O)c1c(C)nc2c(c1N)C(=O)C(=O)N2Cc1ccc(C(F)(F)F)cc1,43.5%
17,O=C(c1ccccc1)c1ccco1,86.1%
18,CCc1ccc2c(c1)N(CCO)C1=C(C(=O)OC1)C2c1cc(OC)c(OC)c(OC)c1 (stereo not given),-26.4% (active)
19,O=C1/C=C/[C@@H](O)[C@@H]2C[C@@H](O)C[C@H]2/C=C/CCC[C@H](CCc2ccccc2)O1,3.95% (active)
20,COc1cc(/C=C/C(=O)C(=Cc2ccc(F)c(F)c2)C(=O)/C=C/c2ccc(O)c(OC)c2)ccc1O,16.6%
